# This is one part of a sample in which hits are shown more often than they occur.
# Pf Dd2 growth – qHTS Primary assay for Inhibitors of Plasmodium falciparum Dd2 growth in vitro; P. falciparum Dd2 growth, SYBR Green, 72 h; Potency, µM (titrated, usually from 28.9 µM), most hits filed as inhibitors; 4.3% of 120,000 active; active means well fitted inhibition curve with a large enough effect; further: nearly all actives have a fitted effect of over 65% in size
#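 Infected erythrocytes (Dd2, 0.3% parasitemia, 2.5% hematocrit final) are added to compound in RPMI-1640/Albumax II medium, grown 72 h at 37C in low oxygen, then lysed with saponin/Triton-X containing SYBR Green and read by fluorescence.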
# Numbers stand for hits; - = inactive; [ ] = remark or other dose.
SMILES,Pf Dd2 growth
Cc1ccc(S(=O)(=O)N2CCCC(CCC(=O)NC3CCS(=O)(=O)C3)C2)cc1 (stereo not drawn),-
COc1ccccc1CC(=O)NCC(=O)N1CCN(c2ccccn2)CC1,-
COc1cc(OCc2ccccc2)ccc1CN1C[C@@H]2CCN[C@@H]2C1,10µM
COc1ccc(-c2nc(-c3ccccc3)c(-c3ccc(F)cc3)[nH]2)c(OC)c1C,11.2µM
COCCN1CC(CO)C2(CCN(C(=O)COc3ccccc3)CC2)C1 (stereo not drawn),-
COc1ccc(-c2cn3c(n2)CO[C@@H](CNC(=O)C2CCCC2)C3)cc1,-
CC(C)CCN1CCn2c(nn(-c3ccc(F)cc3F)c2=O)C1,-
Cc1noc(C)c1-c1cnc(Nc2cc(F)cc(N3CCOCC3)c2)c2c1CCO2,-
CCOC(=O)c1c(C)oc2nc(C)nc(NCc3ccc(Cl)cc3)c12,-[5.79 µM]
CC1CCCN1Cc1c(C(=O)N2CCCCCCC2)nc2sccn12 (stereo not drawn),-
O=C(c1cc2ccccc2o1)N1CCC2(COc3ncccc3S(=O)(=O)N2)C1 (stereo not drawn),-
OCc1ccc(-c2cc(-c3ccncc3)c3cncn3c2)cc1,-
CCOC(=O)c1c(NC(=O)c2ccc(C)c(C)c2)sc2c1CCCCC2,-
COCCN1Cc2[nH]nc(-c3ccccc3OC)c2CC1=O,-
CCOc1ccccc1C(=O)N1CCC2(CC1)NC(=O)N(c1cccc(Cl)c1)N2,-
CCN1C(=O)C2(CCN(S(=O)(=O)c3ccc(C)cc3)CC2)c2ccccc21,-
CCN1CCN(C(=O)Cn2ncc3c4ccccc4n(Cc4ccccc4F)c3c2=O)CC1,11µM
CCOc1ccc(NC(=O)c2c(NC(=O)c3ccco3)sc3c2CCC(C(C)(C)C)C3)cc1 (stereo not drawn),10µM
COc1ccc(CNC(=O)c2cc3c(-c4ccc(Cl)cc4)nn(C)c3s2)cc1,-
Cn1cnc(S(=O)(=O)N2C[C@@H](Oc3ccccc3)C[C@H]2C(=O)N2CCOCC2)c1,-
COc1ccc(NC(=O)c2c(NCc3cccc(OC)c3)sc3c2CCCC3)cc1,10µM
OCC1CCCCN1CCNc1nccc(-c2cccnc2)n1 (stereo not drawn),-
Cn1cnc(C(=O)N2CCC(N(Cc3ccccc3)C3CCOCC3)CC2)c1,-
Cn1c([C@H]2CCN(C(=O)COCC(=O)O)C2)nc2ccccc21,-
CCOC(=O)c1ccc(NC(=O)Cn2cc(C(=O)c3cccs3)c3ccccc32)cc1,-
SMILES,Pf Dd2 growth
C[C@@H](NC(=O)c1ccccn1)c1onc(-c2ccc(F)cc2)c1C(=O)O,-
CN1C(=O)[C@H]2CN(Cc3ccc(F)c(Cl)c3)C[C@H]2C1=O,-
COc1nccc(N2CCC(CC(=O)N3CCN(CCC#N)CC3)CC2)n1,-
CCc1ccc(NCc2cccn2-c2nnc(N3CCCCCC3)s2)cc1,-
c1ccc(-c2[nH]ncc2CN2CCCC(N3CCN(c4ccccc4)CC3)C2)cc1 (stereo not drawn),-
COCC1(CNC(=O)c2cccc(OC)c2)C[C@@H](O)[C@@H](O)C1 (stereo partly drawn),-
O=C(C1CCCC1)N1CC2(CCN(Cc3cccnc3)C2)Cc2ccccc21 (stereo not drawn),6.3µM
O=C(NC[C@H]1O[C@@H](CO)[C@@H](O)[C@H]1N1CCN(c2ccccc2)CC1)Nc1ccc(F)cc1F,-
Cn1cnc([S+](=O)([O-])NC2CCN(C(=O)N3CC4CC(C3)[C@H]3CCCC(=O)N3C4)CC2)c1 (stereo partly drawn),-
O=C(CCc1cnccn1)N1CCOC(CCCc2ccccc2)C1 (stereo not drawn),-
CC(=O)N1CCc2c(sc3c2c(=O)n(Cc2ccccc2)c(=O)n3Cc2ccccc2F)C1,-
Cc1nc(N2CCCC2)ncc1C(=O)NCc1cccc(Cl)c1,-
COc1ccc(OC)c(S(=O)(=O)N2CCC(Oc3ccccc3-c3nc(C)no3)C2)c1 (stereo not drawn),-
CC1(C)[C@H]2CC[C@@H](CNC(=O)c3cccnc3)[C@@H]1C2,-
CN(C)C(=O)c1cccnc1OC1CCN(C(=O)c2ccc(F)cc2)C1 (stereo not drawn),-
COc1cccc(CN2Cc3c(CN(C)Cc4ccccc4)nnn3CCC2=O)c1,10µM
CCOC(=O)c1ccc(NC(=O)C(CC)Sc2nncn3c2cc2oc(C)cc23)cc1 (stereo not drawn),10µM
Clc1ccc(-c2noc3ncnc(N4CCCCC4)c23)cc1,-
CC(Oc1ccccc1)C(=O)N1CCC(Cc2nncn2C(C)C)CC1 (stereo not drawn),-
Cn1cc(CCC(=O)N2CCN(Cc3ccccc3)CC(O)C2)cn1 (stereo not drawn),-
Cc1ccc(CN2CCC(CNc3ncnc4onc(-c5ccc(Cl)cc5)c34)CC2)cc1,3.16µM
COc1ccc(-c2cc(-c3ccc4c(c3)CNC4=O)cn3cncc23)cc1,4.5µM
CCN(CC)c1cc(C)c2cc(NC(=O)c3cc(OC)cc(OC)c3)ccc2n1,-
CN(CC[C@H]1CN(C(=O)c2ccc(C(F)(F)F)cc2)CC[C@H]1CC(=O)O)c1ccccc1,-
O=C(Nc1ccc2ncnc(N3CCCCC3)c2c1)c1c(F)cccc1Cl,-
SMILES,Pf Dd2 growth
CCN(CC)S(=O)(=O)c1ccc2oc(C(=O)Nc3ccc(Br)cc3F)c(C)c2c1,-
N#Cc1ccc(CN2CCC(N3CCNC3=O)CC2)cc1,-
COc1ccccc1NC(=O)Cn1c(SCC(=O)Nc2ccc(F)cc2)nc2ccccc21,-
Cc1ccc(-n2c(SCC(=O)Nc3ccc4c(c3)OCO4)nc3c([nH]c4ccccc43)c2=O)cc1,10µM
COCCNC(=O)c1ccc2nnc(-c3ccc(Cl)cc3Cl)n2c1,-
Brc1csc(CN2CCc3nc(Nc4ccccc4)ncc3C2)c1,10µM
CCc1nc2cc(N3CCC(C(=O)NCc4cccc(F)c4)CC3)cnc2nc1CC,-
CCNC(=O)CN1CCN(C(=O)[C@@H](N)Cc2cnc[nH]2)CC1,-
Cc1ccc(NC(=O)C(C)Sc2nc(=O)cc(N)n2-c2ccccc2)cc1 (stereo not drawn),-
CC1(C(=O)Nc2ccccc2)CN(Cc2ccccc2)Cc2ccc(N3CCOCC3)nc21 (stereo not drawn),-
CCc1cc(=O)n(CC(=O)Nc2ccccc2C)c(-c2ccccc2)n1,10µM
COc1cccc(C(=O)N2CCC3(CC2)CC(O)CCO3)c1OC (stereo not drawn),-
COc1cccc(S(=O)(=O)N2CC3(Cc4ccccc4C(=O)N3)C2)c1,-
CCc1cccc(-n2nnnc2N2CCN(C(=O)NCc3ccccc3)CC2)c1,-
COc1cc(CNC(=O)c2cc3cn(C(C)C)cc3s2)cc(OC)c1,12.6µM
COc1ccc(N2CCN(C(=O)c3cc(S(=O)(=O)N4CCCCCC4)cn3C)CC2)cc1,-
COc1cccc(-c2noc(CC3CCN(C(=O)c4ccccc4C)CC3)n2)c1,-
Cc1cc(NC(=O)CSc2nc3c([nH]c4ccccc43)c(=O)n2-c2ccc(Cl)cc2)no1,-

# Source: PubChem
